Bioassay records as filed in PubChem.
Compounds with a hit are over-represented: about 18% of the library has one in this group of screens.
DT40 TDP1 CPT – qHTS for Inhibitors of human tyrosyl-DNA phosphodiesterase 1 (TDP1): qHTS in cells in presence of CPT; 420,000 compounds, 12% hits; chicken DT40 Tdp1-/-;hTDP1 cells + 20 nM CPT, ATP luminescence, 48 h; Potency, µM (titrated, usually from 46.2 µM), usual class: inhibitors; further: nearly all actives have a fitted effect of over 55% in size
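Chicken DT40 Tdp1-/- cells stably complemented with human TDP1 were seeded at 400 cells/well in medium containing 20 nM camptothecin, exposed to pin-transferred compounds, and grown at 37 °C for at least 48 hr. Viability was read as ATP luminescence.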
TDP1 inh – qHTS Assay for Inhibitors of Tyrosyl-DNA Phosphodiesterase (TDP1). recombinant TDP1, AlphaScreen DNA substrate cleavage. Potency, µM (highest dose often 130 µM), most hits filed as inhibitors. 350,000 compounds, 0.28% hits; further: nearly all actives have a fitted effect of over 40% in size
Target sequence (Q9NUW8 whole entry, looked up): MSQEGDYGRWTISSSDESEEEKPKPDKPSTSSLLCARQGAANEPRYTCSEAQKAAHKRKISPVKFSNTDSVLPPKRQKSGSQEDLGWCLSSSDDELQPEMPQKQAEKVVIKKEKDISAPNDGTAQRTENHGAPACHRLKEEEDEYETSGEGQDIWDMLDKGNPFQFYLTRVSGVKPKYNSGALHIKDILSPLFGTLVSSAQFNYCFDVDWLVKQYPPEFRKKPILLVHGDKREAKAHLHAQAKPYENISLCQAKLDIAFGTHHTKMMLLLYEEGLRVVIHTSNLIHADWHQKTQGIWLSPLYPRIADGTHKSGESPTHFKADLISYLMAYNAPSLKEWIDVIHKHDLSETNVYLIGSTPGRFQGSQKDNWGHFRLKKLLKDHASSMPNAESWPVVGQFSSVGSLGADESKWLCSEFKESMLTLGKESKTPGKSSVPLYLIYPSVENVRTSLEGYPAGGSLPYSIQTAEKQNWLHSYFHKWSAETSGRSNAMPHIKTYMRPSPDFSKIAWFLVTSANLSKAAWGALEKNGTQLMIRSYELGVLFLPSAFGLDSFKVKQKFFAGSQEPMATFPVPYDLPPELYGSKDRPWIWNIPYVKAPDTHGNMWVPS
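AlphaScreen read-out: signal falls as enzyme removes the 3' tyrosine-FITC from a 5'-biotinylated DNA oligo (15 nM, 5 min, RT). Enzyme was E. coli-made recombinant Tdp1 at 1 nM, exposed to compound for 15 min beforehand; beads 10 ug/ml, 10 min.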
HepG2 tox-1 – qHTS for Inhibitors of TGF-b: Cytotox Counterscreen; 410,000 compounds, 0.76% hits; Potency, µM (titrated, usually from 46.1 µM), actives largely listed as cytotoxic; HepG2 CAGA-GFP viability, ATP luminescence, 18 h; AID 588856, 2011
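CellTiter-Glo luminescence gave cytotoxicity after 18 hours at 37 degrees C. The cells were HepG2 CAGA-GFP in 1% FBS DMEM, stimulated with 500 pg/mL TGF-beta after compound addition. %Activity was normalised to no-cell wells (complete cell-killing) and DMSO (no toxicity), and curves were fitted and classified.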
IL1B secr inh – qHTS for Inhibitors of Inflammasome Signaling: IL-1-beta AlphaLISA Primary Screen; THP-1 LPS/ATP IL-1B secretion, AlphaLISA, 16 h; hits give low values; activity change, % at 57.5 µM; 360,000 compounds, 4.7% hits; in the data active means activity change below about -50%; inconclusive means mostly about -30% to -49%
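Secreted IL-1B measured by AlphaLISA bead assay after 16 h compound exposure of THP-1 cells; compounds (final up to 57.5 uM) added 1 h before LPS (250 ng/mL) and ATP (1.25 mM) stimulation; lower signal means less secretion.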
TGFb SMAD3 inh – qHTS for Inhibitors of TGF-b; HepG2 CAGA-GFP TGF-b/SMAD3 reporter, GFP fluorescence, 18 h; TGF-beta stimulated, 500 pg/mL final; Potency, µM (titrated, usually from 46.1 µM), most hits filed as inhibitors; 410,000 compounds, 1.2% hits; further: nearly all actives have a fitted effect of over 65% in size
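First, reporter cells (HEPG2 CAGA-GFP) rested 2 h at 37 degrees C. Next, compounds were pinned in and TGF-beta added to 500 pg/mL final. After 18 h, GFP was imaged per cell and summed per well.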
DT40 TDP1 no CPT – qHTS for Inhibitors of human tyrosyl-DNA phosphodiesterase 1 (TDP1): qHTS in cells in absence of CPT; DT40 Tdp1-/- hTDP1 cells, no CPT, ATP luminescence, 48 h; Potency, µM (highest dose often 46.2 µM), most hits filed as inhibitors; 420,000 compounds, 15% hits; AID 686978, 2013; further: nearly all actives have a fitted effect of over 55% in size
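Readout: luminescence from CellTiter-Glo after 30 min in the dark at RT. Cells: DT40 Tdp1-/- with stable hTDP1, 400/well. Exposure: compounds alone, ≥48 hr, 37 °C.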
TGFb confirm – qHTS for Inhibitors of TGF-b: Confirmation of Cherry Picks | shares compounds with TGFb SMAD3 inh | HepG2 CAGA-GFP TGF-b reporter, GFP fluorescence, 18 h; cells stimulated with TGF-beta, 500 pg/mL | Potency, µM (titrated, usually from 46.1 µM), hits mostly inhibitors | 1,600 compounds, 63% hits; further: nearly all actives have a fitted effect of over 65% in size
HepG2 tox-2 – qHTS for Inhibitors of TGF-b: Cytotox Counterscreen for Cherry Picks. shares compounds with TGFb SMAD3 inh. HepG2 CAGA-GFP viability, ATP luminescence, 18 h; cells stimulated with TGF-beta, 500 pg/mL. Potency, µM (highest dose often 46.1 µM), most hits filed as inhibitors. 1,600 compounds, 27% hits; further: nearly all actives have a fitted effect of over 70% in size
TGFb CCL64 inh – qHTS for Inhibitors of TGF-b: CCL64 Cells Orthogonal Assay for Cherry Picks; shares compounds with TGFb SMAD3 inh; AID 720536, 2013; CCL64 CAGA-GFP reporter, TGF-b stimulated, GFP fluorescence, 18 h; 1,600 compounds, 41% hits; Potency, µM (top dose mostly 46.1 µM), actives largely listed as inhibitors; further: nearly all actives have a fitted effect of over 65% in size
TGFb COP inh – qHTS for Inhibitors of TGF-b: Hit Validation in HepG2 Cells using COP promoter. shares compounds with TGFb SMAD3 inh. HepG2 COP-GFP TGF-b reporter, GFP fluorescence, 18 h; cells stimulated by added recombinant TGF-beta. Potency, µM (series often up to 46.1 µM), usual class: inhibitors. 1,600 compounds, 3% hits. AID 720537, 2013; further: nearly all actives have a fitted effect of over 70% in size
Numbers stand for hits; 0 = inactive; ? = inconclusive; - = no result shown; [ ] = dose if it differs, or a comment. Unless noted, the call rests on the fitted dose curve; in most records, active means well fitted curve in the direction sought with a large enough effect; inconclusive means small, poorly fitted or top-dose-only effect, or another doubt; inactive means no such curve, though single readings can be large; an effect the other way counts as inactive or inconclusive.

SMILES	DT40 TDP1 CPT	TDP1 inh	HepG2 tox-1	IL1B secr inh	TGFb SMAD3 inh	DT40 TDP1 no CPT	TGFb confirm	HepG2 tox-2	TGFb CCL64 inh	TGFb COP inh
CC(C)(O)[C@H](O)Cc1cc2ccc(=O)oc2cc1O[C@@H]1O[C@H](CO)[C@@H](O)[C@H](O)[C@H]1O	0	0	0	0	0	0	-	-	-	-
COc1ccccc1N1CCN(C(=O)CCc2nnc3ccc(N4CCOCC4)nn23)CC1	0	0	0	0	0	0	-	-	-	-
O=C(CNC1=NCCC1)c1ccc(Cl)cc1	0	0	0	0	0	0	-	-	-	-
CCOC(=O)c1ccc2c(c1)nc(C1CCN(S(=O)(=O)c3cccs3)CC1)n2CC	14.6µM	0	0	-78.8	?	?	?	?	0	0
COc1ccc(-n2c(CCNC(=O)c3ccccc3C(F)(F)F)nnc2SC)cc1	0[9.04 µM]	-	-	-	-	0	-	-	-	-
Cc1c(CCC(=O)NCCCn2ccnc2)c(=O)oc2cc3occ(C(C)(C)C)c3cc12	0	0	0	?	?	0	-	-	-	-
COc1ccccc1-c1cc(C(F)(F)F)nc(S(=O)(=O)CCCC(=O)N2CCOCC2)n1	2.59µM	0	0	-118.1	2.24µM	2.31µM	1.84µM	20.6µM	4.11µM	?
Cc1cc(-c2ccccc2)nc(SCc2ccc(C(=O)O)cc2)n1	0	-	0	0	0	0	-	-	-	-
O=C(O)/C=C/C(=O)Nc1nc(-c2ccc3ccccc3c2)cs1	0	-	0	0	0	0	-	-	-	-
COc1ccc(Nc2nc(N3CCCC3)nc3ccccc23)c(OC)c1	?	0	0	-99.1	10µM	?	?	?	?	0
CCOc1cc(/C=C\[N+](=O)[O-])ccc1OCC(=O)Nc1ccccc1C	0.92µM	0	8.91µM	0	7.94µM	0.581µM	2.91µM	8.2µM	2.91µM	?
CCN(CC)C(=O)[C@H]1CC(CC(=O)NCc2cccc(C(F)(F)F)c2)C(=O)N2CCc3c([nH]c4ccccc34)[C@]12C (some centres undefined)	14.6µM	0	0	?	12.6µM	20.6µM	20.6µM	?	14.6µM	0
CCOC(=O)c1ccc(-c2n[nH]c(=O)c3ccccc23)cc1	0	0	0	0	0	0	-	-	-	-
COc1ccc(-c2cc(-c3ccccc3O)[nH]n2)cc1	0	0	0	0	10µM	?	?	?	?	0
C[C@]12c3[nH]c4cc(-c5ccco5)ccc4c3CCN1C(=O)[C@@H](CC(=O)NCc1cccc(C(F)(F)F)c1)C[C@@H]2C(=O)N1CCCCC1	?	0	0	-60.1	7.94µM	25.9µM	16.4µM	?	?	0
O=C(OCC(=O)c1c[nH]c2ccccc12)c1cc(Br)ccc1O	0	0	0	0	0	?	-	-	-	-
COC(=O)c1c(NC(=O)c2ccc([N+](=O)[O-])o2)sc2c1CCN(C(C)C)C2	0.581µM	0	0	-96.6	20µM	0.82µM	2.59µM	10.3µM	25.9µM	0
COc1cc(NC(=O)CN2C(=O)CN(C)C(=O)c3ccccc32)cc(OC)c1OC	0	0	0	-	0	0	-	-	-	-
Clc1cccc(Nc2nc(-c3ccncc3)nc3ccccc23)c1	0	0	0	0	0	?	?	?	?	0
COc1ccc(NC(=S)N(CCCN2CCCC2)Cc2cccn2Cc2ccc(Cl)cc2)cc1Cl	15µM	0	6.3µM	-52	3.2µM	21µM	?	?	?	0
CCCOc1ccc(C(=O)CCN2CCN(C(=O)OCC)CC2)cc1	2.31µM	0	0	0	15.8µM	5.17µM	8.2µM	20.6µM	18.4µM	23.1µM
COc1ccccc1-n1cnnc1SCC(=O)Nc1cccc(S(N)(=O)=O)c1	0	0	0	0	0	0	-	-	-	-
O=C(c1ccco1)N1CCN(c2ncnc3scc(-c4ccc(F)cc4)c23)CC1	?	0	0	0	17.8µM	?	16.4µM	0	0	0
COc1ccc(NS(=O)(=O)c2cc(NC(=O)CNC(=O)c3cccc(OC)c3)ccc2C)cc1	0	0	0	0	?	0	?	0	?	0
CCc1ccc(NC(=O)COC(=O)Cn2cnc3ccccc32)cc1	0	0[0.505 µM]	0	0	?	0	-	-	-	-
SMILES	DT40 TDP1 CPT	TDP1 inh	HepG2 tox-1	IL1B secr inh	TGFb SMAD3 inh	DT40 TDP1 no CPT	TGFb confirm	HepG2 tox-2	TGFb CCL64 inh	TGFb COP inh
CC(C)(C)c1ccc(S(=O)(=O)N2CCC(c3nc4ccc(Cl)cc4[nH]3)CC2)cc1	?	0	0	-	20µM	?	16.4µM	?	?	0
CC[C@]12c3[nH]c4cc(-c5ccco5)ccc4c3CCN1C(=O)[C@@H](CC(=O)NCc1cccc(C(F)(F)F)c1)C[C@@H]2C(=O)N1CCN(C(=O)C2CC2)CC1	16.4µM	0	0	0	10µM	?	14.6µM	?	?	0
Cc1ccc(Nc2c(-c3ccc(C)cc3)nc3ccc(C)cn23)cc1	?	0	0	-	0	?	-	-	-	-
CC(C)CC(NC(=O)C1CCCN1C(=O)OC(C)(C)C)C(=O)NCC(N)=O (centres undefined)	0	0	0	0	0	0	-	-	-	-
CCSc1ccccc1C(=O)n1nnc2ccccc21	12.6µM	0	0	0	11.2µM	?	5.8µM	?	?	0
COc1cccc2sc(N(Cc3cccnc3)C(=O)C3COc4ccccc4O3)nc12 (centres undefined)	0	0	0	-	?	0	-	-	-	-
CCc1ccc(S(=O)(=O)Nc2c(NC3CCCCC3)c3ccccc3oc2=O)cc1	?	0	0	-63	16µM	?	?	0	0	0
C[C@@H]1CN([C@H](C)CO)C(=O)c2cc(NC(=O)Cc3ccccc3)ccc2O[C@H]1CN(C)Cc1ccc(Oc2ccccc2)cc1	?	0	0	?	11.2µM	?	?	?	16.4µM	0
